The source of these data is article PMC4666376, “Characterisation of aptamer–target interactions by branched selection and high-throughput sequencing of SELEX pools”.

In the test the target is PAI-1 wild type, active (human, UniProt P05121 24-402). Description: branched SELEX with high-throughput sequencing; PAI-1 immobilised on monoclonal anti-PAI-1 antibody mAb-1; HBS (10 mM HEPES pH 7.4, 140 mM NaCl), 2 mM MgCl2, 2 mM CaCl2, 0.1% BSA; RNA pool 100 nM; PAI-1 captured on antibody-coated wells; 45 min; binding temperature not stated (PAI-1 capture at room temperature); high values mean tight binding.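 Note: Pool frequency after one selection round with this target divided by frequency before selection.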 The conditions noted are these: protein: recombinant; tags: N-terminal His6; structured_RNA; 2'-F pyrimidines.
Chain of PAI-1 wild type, active (P05121 24-402): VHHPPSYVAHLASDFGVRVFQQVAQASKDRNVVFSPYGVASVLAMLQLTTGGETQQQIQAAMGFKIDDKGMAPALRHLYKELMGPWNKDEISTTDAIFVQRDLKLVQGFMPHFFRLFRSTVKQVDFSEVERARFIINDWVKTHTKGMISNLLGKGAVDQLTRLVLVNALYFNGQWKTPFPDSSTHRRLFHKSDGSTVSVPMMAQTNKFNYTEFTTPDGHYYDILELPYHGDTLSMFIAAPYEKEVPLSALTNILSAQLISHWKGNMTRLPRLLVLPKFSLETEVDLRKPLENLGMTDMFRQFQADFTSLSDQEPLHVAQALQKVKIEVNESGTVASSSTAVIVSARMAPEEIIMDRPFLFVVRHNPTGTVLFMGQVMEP
Take “GGGGCCACCAACGACAUUGUACUGUAGUCUUGAUUUUAAGACGACCAAAUGUAGUUGAUAUAAAUAGUGCCCAUGGAUC”: the binding signal was determined as 1.02 enrichment factor.

Regarding “GGGGCCACCAACGACAUUUAGGGUGCCGAUCAUGUCACGUAGGCAUCCGAUACGUUGAUAUAAAUAGUGCCCAUGGAUC”, the binding signal was determined as 0.62 enrichment factor.

Turning to “GGGGCCACCAACGACAUUCCAAGAUCACUUGGACCGUGUAUUAAGUACAGUUCGUUGAUAUAAAUAGUGCCCAUGGAUC”, the binding signal was found to be 4.62 enrichment factor.

For the sequence “GGGGCCACCAACGACAUUCAGCGAUGUAGUGCACAUUGCACGACCAUGAUGGAGUUGAUAUAAAUAGUGCCCAUGGAUC”, the binding signal stood at 0.44 enrichment factor.

With “GGGGCCACCAACGACAUUAUACAGCCGAUCAUGUCACGUAGGCUGUGAUUAACGUUGAUAUAAAUAGUGCCCAUGGAUC”, the binding signal came to 0.81 enrichment factor.

Regarding “GGGGCCACCAACGACAUUUAGCACCAGCUAACCGUACGCUCAACGCGUAGUUCGUUGAUAUAAAUAGUGCCCAUGGAUC”, the binding signal came to 5.48 enrichment factor.

Consider “GGGGCCACCAACGACAUUUCCUAAACAGGAUCUAUACUCCUAGCGAGUAGUUCGUUGAUAUAAAUAGUGCCCAUGGAUC”, for which the binding signal amounted to 3.43 enrichment factor.

As to “GGGGCCACCAACGACAUUUAUCGAAUUGAUAACCUUACGCGAGAGCGUAGUUCGUUGAUAUAAAUAGUGCCCAUGGAUC”, the binding signal is 9.69 enrichment factor.

“GGGGCCACCAACGACAUUUGCACACCACGUAGGCAAAUUGCCGAUCGUGCUAUGUUGAUAUAAAUAGUGCCCAUGGAUC”: the binding signal came out at 1.3 enrichment factor.

Take “GGGGCCACCAACGACAUUUGCAAUUUAUGCAACCUUAGCGGAUUCGCUAGUUCGUUGAUAUAAAUAGUGCCCAUGGAUC”: the binding signal is 3.88 enrichment factor.

As to “GGGGCCACCAACGACAUUUGGACUGAAUCCAACCUUAUGCGUAAGCAUAGUUCGUUGAUAUAAAUAGUGCCCAUGGAUC”, the binding signal turned out to be 3.55 enrichment factor.

Regarding “GGGGCCACCAACGACAUUUACCGUCUGGGUAACCUUGUACGAUAGUACAGUUCGUUGAUAUAAAUAGUGCCCAUGGAUC”, the binding signal stood at 1.53 enrichment factor.

On to “GGGGCCACCAACGACAUUGAACCACGUAGGCUCGUUUCUGAGCCGAUCUCGAUGUUGAUAUAAAUAGUGCCCAUGGAUC”, for which the binding signal amounted to 2.66 enrichment factor.

Take “GGGGCCACCAACGACAUUAACAACCCGUAGACGUCAUCGUCGAUCGCGUUAGUGUUGAUAUAAAUAGUGCCCAUGGAUC”: the binding signal stood at 1.35 enrichment factor.

Consider “GGGGCCACCAACGACAUUUCACACUGUAAGGCCAUGUGCCGACUAGAAAUUGCGUUGAUAUAAAUAGUGCCCAUGGAUC”, for which the binding signal was 0.55 enrichment factor.

In the case of “GGGGCCACCAACGACAUUUGUCAACCGAUCACGCUUAUAGAGCGACCACGUAGGUUGAUAUAAAUAGUGCCCAUGGAUC”, the binding signal is 5.14 enrichment factor.

On to “GGGGCCACCAACGACAUUGUACCACGUAGGAUGAAGUCAUCCGAUCACAGUGUUGAUAUAAAUAGUGCCCAUGGAUC”, for which the binding signal turned out to be 1.37 enrichment factor.

Consider “GGGGCCACCAACGACAUUGGUCACAUGACCACCGUAUGAUUUACUCAUAGUUCGUUGAUAUAAAUAGUGCCCAUGGAUC”, for which the binding signal came to 2.36 enrichment factor.

On to “GGGGCCACCAACGACAUUUGCAUUUGGCAUCCAUAUCGGGCGACCGAUAGUUCGUUGAUAUAAAUAGUGCCCAUGGAUC”, for which the binding signal turned out to be 2.86 enrichment factor.

In the case of “GGGGCCACCAACGACAUUUGCAUAAUGCAUCUAUAGUCGCUAGAGACUAGCUCGUUGAUAUAAAUAGUGCCCAUGGAUC”, the binding signal amounted to 1.69 enrichment factor.
